D1 agonist: activates the human D1 dopamine receptor | P21728 | HEK293 T-REx D1 cells, calcium flux, agonist mode | activation, % at 2 µM | 360,000 tested, 1% active | AID 504660; in the data active = activation above about 30%
Target sequence (P21728 whole entry, looked up): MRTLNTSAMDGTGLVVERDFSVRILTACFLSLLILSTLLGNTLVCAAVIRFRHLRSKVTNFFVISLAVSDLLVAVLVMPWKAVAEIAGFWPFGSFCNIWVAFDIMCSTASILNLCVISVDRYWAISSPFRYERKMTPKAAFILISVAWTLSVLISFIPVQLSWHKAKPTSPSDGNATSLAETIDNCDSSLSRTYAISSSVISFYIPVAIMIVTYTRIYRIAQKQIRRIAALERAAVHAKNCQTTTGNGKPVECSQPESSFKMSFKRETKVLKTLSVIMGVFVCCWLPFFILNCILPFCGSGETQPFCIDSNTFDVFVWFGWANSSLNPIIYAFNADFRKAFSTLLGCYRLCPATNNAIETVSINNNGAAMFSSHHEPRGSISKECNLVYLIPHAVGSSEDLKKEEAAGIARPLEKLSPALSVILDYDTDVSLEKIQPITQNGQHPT
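Agonism was scored from calcium flux recorded over 180 s (1 read/s) after pintool compound addition, following a 10-cycle baseline. Cells were inducible force-coupled HEK293 TREx D1, plated overnight at 30 C and loaded with no-wash calcium dye.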
D1 antag: blocks dopamine activation of the human D1 receptor; P21728; HEK293 TREx D1 cells, calcium flux, dopamine EC80; active compounds read low; activity change, negative = inhibition, % at 10 µM; 360,000 tested, 3.2% active; AID 504652; in the data active = activity change below about -30%
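Compound effects on dopamine-evoked calcium signalling were measured in tetracycline-induced HEK293 Trex D1 cells. Dopamine at EC80 followed a 180 s compound pre-read, and fluorescence was tracked kinetically for 180 s more.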
D1 potentiator: potentiators of human D1 dopamine receptor; 360,000 tested, 0.036% active; potentiation, % at 10 µM; HEK293 TREx D1 cells, calcium flux, dopamine EC20 potentiation; in the data active = potentiation above about 30%
DRD3 antagonist: antagonists of human D3 dopamine receptor; D3R cells, DiscoveRx beta-arrestin luminescence, antagonist mode; active compounds read low; max response, negative = inhibition, %; 360,000 tested, 2.5% active; AID 652054; in the data active = max response below about -50%; inconclusive = no clear call, values can overlap the other calls
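Cells expressing the human receptor were seeded at 1500 cells/well, incubated overnight at 37 degrees C in 5% CO2, then exposed to library compounds with dopamine controls for 90 minutes at 37 degrees C before luminescent detection.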
D3 ag: D3 dopamine receptor (human) agonism. P35462. D3R DiscoveRx beta-arrestin cells, luminescence, 90 min. max activation, %. 410,000 tested, 0.58% active. AID 652048; in the data active = max activation above about 30%
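Cells at 1500/well, incubated overnight, then treated with pinned compounds (dopamine as control) for 90 min at 37 degrees C. DiscoveRx reagent added for 30 - 60 minutes at room temperature; luminescence read.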
Hits are given with their value; . = inactive; ? = inconclusive; / = no result given; ! = not confirmed by another sample. Shown are actives, neighbours in structure and some others; about 6.1% of the full set was active somewhere.

SMILES | D1 agonist | D1 antag | D1 potentiator | DRD3 antagonist | D3 ag
CCN(CC)S(=O)(=O)c1cccc(-c2n[nH]c(=S)n2/N=C/c2ccc(Br)cc2)c1 | . | . | . | -54 | .
CCc1ccc(N(CC(=O)NC2CC2)S(=O)(=O)c2ccc(C)cc2)cc1 | . | -43 | . | . | .
Cc1c(NC(=O)CSc2nc3ccccc3[nH]2)c(=O)n(-c2ccccc2)n1C | . | . | . | -78 | .
CCn1c(=O)cc(SCC(=O)NCCc2ccc(OC)cc2OC)c2ccccc21 | . | . | . | / | .
COc1cc(NC(=O)Cn2cc(C(=O)c3ccc(F)cc3)c(=O)c3ccc(C)nc32)cc(OC)c1 | . | . | . | / | .
COc1ccccc1N1CCN(S(=O)(=O)c2c(C)sc3ncn(CC(=O)N(C)c4ccc(Cl)cc4)c(=O)c23)CC1 | . | . | . | / | .
COc1ccccc1C(C)NCC(=O)Nc1c(F)cccc1F (stereo unspecified) | . | . | . | -56 | .
CCCN1C(=O)/C(=C\C=C2/Sc3ccccc3N2CCO)SC1=S | 30.2 | . | . | . | .
Cc1[nH]c2c(Cl)cccc2c(=O)c1CN1CCCC1 | . | . | . | -65 | .
COc1cc(C(=O)Nc2nnc(S(=O)(=O)N(C)c3ccccc3)s2)cc(OC)c1OC | . | . | . | / | .
CCCCN(CC)CCNC(=O)CN1C(=O)COc2ccc(S(=O)(=O)N3CCOCC3)cc21 | . | . | . | / | .
COc1ccc(NC(=O)Cn2cc(S(=O)(=O)c3ccccc3)c(=O)c3cc4c(cc32)OCO4)cc1 | . | -47 | . | / | .
Cc1ccc(S(=O)(=O)Nc2cc(C(=O)NCCN3CCCC3)ccc2N2CCCCC2)cc1 | . | . | . | -51 | .
COc1ccc(COCC(O)CN2CCOCC2)cc1OC (stereo unspecified) | . | . | . | . | .
O=C(CSc1n[nH]c(=O)n1C1CC1)c1ccc(F)cc1 | . | . | . | -60 | .
Cc1ccc(NC(=O)CN(C)S(=O)(=O)c2cccs2)cc1C | . | . | . | . | .
O=C(NCc1ccncc1)c1cc(F)c(F)cc1Cl | . | -39.7 | . | . | .
CCOC(=O)c1cccc(NC(=O)c2cnc3sc(N4CCOCC4)nn3c2=O)c1 | . | . | . | / | .
CSc1cccc(NC(N)=O)c1 | . | . | . | . | .
Cc1ccccc1OC1(C)CCN(Cc2ccc(-c3ccccn3)cc2)C1 (stereo unspecified) | / | / | / | -75.4 | .
CCn1c(=S)sc2c(=O)n(CC(=O)Nc3ccccc3C(F)(F)F)c(C)nc21 | . | . | . | . | 31.8
CCOC(=O)c1cnc2c(ccc3ccccc32)c1Nc1ccccc1O | . | -47 | . | / | .
Fc1ccc(CNc2nc(-c3ccc(Cl)cc3)cc(C(F)(F)F)n2)cc1 | . | . | . | / | .
c1ccc(-n2cnc3cc(NCc4ccncc4)ccc32)cc1 | . | -39 | . | . | .
COc1cc(OC)cc(C(=O)Nc2ccc(CN3CCCCC3)cc2)c1 | . | . | . | . | .
SMILES | D1 agonist | D1 antag | D1 potentiator | DRD3 antagonist | D3 ag
COc1ccc(CCN(C)Cc2ccc(OCc3ccccc3)c(OC)c2)cc1OC | 87 | -42 | . | ? | .
COc1ccccc1N1CCN(C(=O)Cn2c(=O)nc(-c3ccccc3)c3cc(Cl)ccc32)CC1 | . | . | . | / | .
CCCOC(=O)N[C@@H]1C(=O)N2C(C(=O)OCCC)=C(C)CS[C@H]12 | . | . | . | -53 | .
COc1ccc(/C=N/Nc2nnc(C)n2N)cc1OC(C)=O | . | . | . | -56.3 | .
CSc1nn(Cc2ccc(F)cc2)c(N(C(C)=O)C(C)=O)c1S(=O)(=O)c1ccccc1 | . | . | . | / | .
CN(Cc1ccccc1)C(=O)Nc1ccc(Cl)cc1 | / | / | / | . | .
COc1cccc(C(=O)Nc2ccc(Oc3cccc(C(F)(F)F)c3)nc2)c1 | 42 | -42 | . | . | .
CC(CCN1CCN(c2ccccc2)CC1)c1ccccc1 (stereo unspecified) | . | -54 | . | -102 | .
CCOC(=O)C1CCCN(S(=O)(=O)c2ccc3c(c2)CCN3C(=O)CC)C1 (stereo unspecified) | . | . | . | / | .
CC1(C)CC(=O)c2sc(NS(=O)(=O)c3ccccc3)nc2C1 | . | -37.5 | . | ? | .
S=C(Nc1ccccc1Cl)NC1CC2CCCC(C1)N2C1CC1 (stereo unspecified) | . | -54 | . | . | .
CCCCN(CC)CCCNC(=O)CCN1N=C(c2ccc(OC)cc2)CCC1=O | . | . | . | / | .
O=C(NCC(=O)N1CCN(C/C=C/c2ccccc2)CC1)c1ccc(Br)cc1 | / | / | / | . | .
CCS(=O)(=O)c1ncc(Cl)c(C(=O)Nc2ccc(S(=O)(=O)N(C)c3ccccc3)cc2)n1 | . | -61! | . | ? | .
Cc1ccc(-n2c(SCC(=O)N3CCC(C)CC3)nc3c([nH]c4ccccc43)c2=O)cc1 | . | . | . | / | .
COc1cc(OC)c(-c2c3cc(O)c(=O)cc-3oc3cc(O)c(O)cc23)cc1OC | 626.0 | . | 31.9 | -77.0 | .
CCc1ccc(NC(=O)CSc2nc(=O)n(Cc3ccncc3)c3c2CCC3)cc1 | . | / | . | / | .
CC(C)c1ccccc1OCCCCN1CCCCC1 | / | / | / | -103 | .
COc1ccc(-c2nc3nc(C)cc(N4CCN(c5cccc(C(F)(F)F)c5)CC4)n3n2)cc1 | . | . | . | / | .
Cc1nn(C)c2c1c(C(F)(F)F)cc(=O)n2CC(=O)N1CCCCC1C (stereo unspecified) | . | . | . | / | .
CCC(Oc1ccccc1)C(=O)N[C@@H]1C(=O)N2[C@@H]1SC(C)(C)[C@@H]2C(=O)O (stereo partly specified) | / | / | / | / | .
CC1(C)Cc2cccc(OCC(=O)OCC(=O)Nc3ccccc3)c2O1 | . | . | . | . | .
CO/N=C(\C(=O)N[C@@H]1C(=O)N2C(C(=O)O)=C(CSC(=O)c3ccco3)CS[C@H]12)c1csc(N)n1 | / | / | / | / | .
COc1cc2c(cc1OC)CN(C(=O)C(C)(C)C)CC2 | . | . | . | . | .
Cc1ccc2c(c1)C1CN(C)CCC1N2C(=O)COc1ccc(N(C)S(=O)(=O)c2cccs2)cc1 (stereo unspecified) | . | -35.8 | . | . | .
SMILES | D1 agonist | D1 antag | D1 potentiator | DRD3 antagonist | D3 ag
O=C(NCC(c1ccc2c(c1)OCO2)N1CCOCC1)c1cccc(Cl)c1 (stereo unspecified) | . | . | . | / | .
COc1ccc(CCC(=O)OC(C)C(=O)c2ccc(C)cc2)cc1 (stereo unspecified) | . | -36 | . | . | .
CCOc1cccc(C(=O)Nc2ccc(NC(=O)c3ccc(Br)cc3)cc2)c1 | . | . | . | / | .
CCn1cc2nc(SCc3ccc(F)cc3)n(Cc3ccc(Cl)cc3)c(=O)c2n1 | . | . | . | / | .
CCCCCCCCCCCC(=O)OCC(O)CO (stereo unspecified) | / | / | / | / | .
Cc1cccc(-n2ncc(C(=O)NCc3ccco3)c2C2CCN(C(=O)OC(C)(C)C)CC2)c1 | . | . | . | / | .
C[C@H](C(=O)O)c1cccc(C(=O)c2ccccc2)c1 | . | -54 | . | . | .
Cc1c(C(=O)N2CCN(Cc3cccs3)CC2)oc2ccccc12 | . | . | . | -79.4 | .
Cc1ccc(C)c(NC(=O)CCN2CCc3ccccc3C2)c1 | . | . | . | -108 | .

Screening data from PubChem BioAssay.
